These results are taken from PubChem BioAssay (EPA / NIEHS).

Each structure is given as a SMILES string. Activity calls are given as the source filed them. How the source made its calls: active means hit-call score of the fitted dose curve at least 0.9, where 1 is the maximum; inactive means score below 0.9.

Read-out in the assay: Glutamate-cysteine ligase catalytic (GCLC), GCLC (gene 2729)
Put plainly: LTEA_HepaRG_GCLC: Life Technologies and Expression Analysis (LTEA) Assay for Glutamate-cysteine ligase catalytic (GCLC) using HepaRG (AID 2283498). Particulars: mRNA level, 48 h; actives raise or lower the signal. As for the experimental part: LTEA_HepaRG is a cell based, multiplexed-readout assay that uses HepaRG, a human liver cell line, with measurements taken at 48 hours after chemical dosing on a 96-well plate.LTEA_HepaRG_GCLC is one of 102 assay component(s) measured in the LTEA HepaRG cell culture assay. It is a marker of Oxidative Stress.Data from the assay component LTEA_HepaRG_GCLC was analyzed into 1 endpoint. This assay endpoint, LTEA_HepaRG_GCLC, was analyzed with bidirectional fitting relative to DMSO as the negative control and baseline of activity. Using a type of inducible reporter, measures of mRNA induction for gain or loss-of-signal activity can be used to understand regulation of transcription factor activity. To generalize the intended target to other relatable targets, this assay endpoint is annotated to the ligase intended target family, where the subfamily is C-N ligase.
A total of 1060 chemcials from the ToxCast library were tested in eight-point concentration-response experiments. Cell culture and cytotoxicity assays were conducted at Thermo Fisher Scientific's Custom Services facility (Madison, WI). A single lot of human HepaRG cells (Thermo Fisher Scientific, Frederick, MD) was used for the cell culture experiments. 96-well format collagen type I coated plates of human HepaRG cells were prepared using established methods. Briefly, cryopreserved HepaRG cells were thawed, plated at a density of approximately 100,000 cells/well in HepaRG Thaw, Plate, and General Purpose media (HPRG770, Thermo Fisher Scientific), and incubated for 48 hours. 0.5% DMSO was selected as vehicle control to balance the requisite need of DMSO in HepaRG cultures to maintain differentiation (for example, baseline metabolism, proportions of hepatocytes vs. cholangiocytes), while enabling further hepatic receptor pathway activation (for example, PXR and CAR) in response to chemical exposure. 48 hours after plating, the culture medium was replaced with HepaRG Serum-Free Incudtion Media. Cells were exposed to each test chemical in duplicate and maintained in CO2 incubators for another 48 hours. Chemical plates were thawed to room temperature and 200x concentrations of treatment groups were prepared. 8-point conentration-reponse curves were made with the highest exposure at 100 uM, followed by half-log dilutions, all in 0.5% DMSO. Each test plate contained variouse controls, induction positive controls (1mM phenobarbital), cytotoxicity positive controls ([…] aflatoxin B1), vehicle controls (0.5% DMSO), and total lysis controls (0.5% DMSO). Cell morphology images were taken using an Essen IncuCyte FLR automated microscope, with six 96-well plates imaged in about 24 minutes. Images were captured and exported and JPEG files. Spent culture media was transfered to black-well plates for the LDH assay, and remaining media was sorted at -80 C for later use. Cells were treated with RLT buffer and frozen until shipped for gene expression analysis. Total RNA was isolated from the cell suspension in 75 uL of Buffer RLT (Qiagen, Germantown, MD 20874) by Quintiles/Expression Analysis (Durham, NC) using a custom isolation procedure. Total RNA from each plate well was transferred to a preamplification plate. Fluidigm's 96.96 Dynamic ArrayTM (Fluidigm, Amsterdam, the Netherlands) technology was used for gene expression analyses by quantitative reverse transcription polymerase chain reaction (qRT-PCR, performed by Quintiles/Expression Analysis, Durham, NC)89. Standard TaqManTM Assays (Applied Biosystems/ThermoFisher Scientific, Foster City, CA) were used to assess the expression of 93 genes selected based on their selectivity and sensitivity to important hepatic receptors known to be modulated by environmental chemicals; importance in human hepatocyte functionality; and hepatotoxicity. […]
With `COS(=O)(=O)OC`, the outcome was inactive. `CO/C=C(/C(=O)OC)c1ccccc1COc1cccc(C(F)(F)F)n1`: the compound was classed as inactive. Turning to `CC(C)C(=O)OCC(C)(C)C(OC(=O)C(C)C)C(C)C` (stereo not given), the call was inactive.

Turning to `O=C(O)C(F)(F)C(F)(F)C(F)(F)C(F)(F)C(F)(F)F`, the call was inactive. Usually AC50 stands for the concentration giving half of the maximal activity seen. Take `O=C(O)C(F)(F)C(F)(F)C(F)(F)C(F)(F)C(F)(F)C(F)(F)C(F)(F)C(F)(F)F`: the AC50 was 75.3 µM (active). As to `COc1ccc(O)c(C(C)(C)C)c1`, the result was inactive.

On to `ClC1=C(Cl)[C@]2(Cl)[C@@H]3[C@H]4C[C@H]([C@@H]5O[C@H]45)[C@@H]3[C@@]1(Cl)C2(Cl)Cl`, for which the compound was classed as inactive.

`Cc1cccc([N+](=O)[O-])c1`: the compound was classed as inactive. Regarding `CCOCCOC(C)=O`, the outcome was inactive. As to `C[C@]12CCC(=O)C=C1CC[C@@H]1[C@@H]2CC[C@@]2(C)[C@H]1CC[C@]2(C)O`, the call was inactive. For `CC#Cc1cc(C)nc(Nc2ccccc2)n1`, the AC50 is 32.8 µM (active).

`Oc1ccc(C(c2ccc(O)cc2)(C(F)(F)F)C(F)(F)F)cc1`: the result was inactive. Take `CCNc1nc(NC(C)C)nc(SC)n1`: the result was inactive.

Take `CCC(C)(c1ccc(O)cc1)c1ccc(O)cc1`: the call was inactive.

`CCSC(=O)N(CC)C1CCCCC1`: the outcome was inactive.

Turning to `Cc1ccccc1[N+](=O)[O-]`, the call was inactive. The same measure, in the same setting: the result for `C=CC(N)=O` reads “inactive”. Take `Oc1ccc(Cl)cc1Cl`: the outcome was inactive. Same read-out and setting: the result for `c1ccc(-c2ccccc2)cc1` reads “inactive”. Take `O=C(O)C(F)(F)C(F)(F)C(F)(F)C(F)(F)C(F)(F)C(F)(F)C(F)(F)C(F)(F)C(F)(F)F`: the AC50 is 85.4 µM (active).

For `CN(C)CCO`, the compound was classed as inactive. On to `CC(C)(c1ccccc1)c1ccc(O)cc1`, for which the compound was called inactive. Still for that read-out and setting: the result for `O=S(=O)(O)C(F)(F)C(F)(F)C(F)(F)C(F)(F)C(F)(F)C(F)(F)F` reads “inactive”; that for `C=CC(=O)NCNC(=O)C=C`, “inactive”; that for `Cc1cc2c3c(c1)C(c1ccccc1)=N[C@@H](NC(=O)c1ccncc1)C(=O)N3CC2`, “inactive”. As to `CCOC(=O)C(O)(c1ccc(Cl)cc1)c1ccc(Cl)cc1`, the compound was classed as inactive.

For the compound `CC(c1ccc(O)cc1)(c1ccc(O)cc1)c1ccc(O)cc1`, the AC50 was 73.4 µM (active). In the case of `CCC(=O)O[C@H]1CC[C@H]2[C@@H]3CCC4=CC(=O)CC[C@]4(C)[C@H]3CC[C@]12C`, the result was inactive.

In the case of `CC(C)(O)C(=O)Nc1ccc([N+](=O)[O-])c(C(F)(F)F)c1`, the result was inactive.

As to `Clc1ccc(C(Cl)(Cl)Cl)cc1`, the compound was classed as inactive.

Take `ClC1=C(Cl)[C@]2(Cl)[C@@H]3[C@@H]4C[C@@H]([C@H]5O[C@@H]45)[C@@H]3[C@@]1(Cl)C2(Cl)Cl`: the compound was classed as inactive. For the compound `O=S(=O)(O)C(F)(F)C(F)(F)C(F)(F)C(F)(F)F`, the result was inactive. Take `ClC1=C(Cl)[C@]2(Cl)[C@@H]3[C@@H](Cl)[C@H]4O[C@H]4[C@@H]3C1(Cl)C2(Cl)Cl`: the compound was called inactive.

Take `Clc1ccc(Cl)cc1`: the result was inactive. With `Oc1c(Cl)c(Cl)c(Cl)c(Cl)c1Cl`, the AC50 was 1.97 µM (active). For `ClC(Cl)=C(c1ccc(Cl)cc1)c1ccc(Cl)cc1`, the result was inactive. On the same count and under the same terms, the result for `Cc1ccccc1O` reads “inactive”; that for `CC1=C2C[C@H]3[C@@H](CC=C4C[C@@H](O)CC[C@@]43C)[C@@H]2CC[C@]12O[C@@H]1C[C@H](C)CN[C@H]1[C@H]2C`, “inactive”. With `NS(=O)(=O)C(F)(F)C(F)(F)C(F)(F)C(F)(F)C(F)(F)C(F)(F)C(F)(F)C(F)(F)F`, the AC50 was 5.02 µM (active). As to `CCC(C)c1cc([N+](=O)[O-])cc([N+](=O)[O-])c1O` (stereo not given), the AC50 was 1.29 µM (active).
